{
  "source": "PubChem BioAssay (NCATS)",
  "note": "Records with an inconclusive call do not appear. Where a call stands in place of a potency, no number is given. Values without a mark were called inactive. Active and inactive are the calls of the source. The call rests on the fitted dose curve.",
  "data": [
    {"experiment": "Primary qHTS for inhibitors of MERS-S pseudo-typed particle cell entry (AID 1479149); further: nearly all actives have a fitted effect of over 60% in size", "details": "MERS-S pseudotyped particle entry, luciferase; series mostly up to 57.1 µM; activity change, negative = inhibition: at the top concentration", "units": {"activity change, negative = inhibition": "%"}, "values": [
      {"compound": "C1N2CN3CN1CN(C2)C3", "outcome": "inactive"},
      {"compound": "O[C@@H]1CO[C@H]2[C@@H]1OC[C@@H]2O", "outcome": "inactive"},
      {"compound": "COc1cc2nc(N3CCN(C(=O)C4CCCO4)CC3)nc(N)c2cc1OC", "note": "(centres undefined)", "activity change, negative = inhibition": -10.5},
      {"compound": "C[C@@H](O)[C@H]1C(=O)N2C(C(=O)O)=C(S[C@@H]3CN[C@H](C(=O)N(C)C)C3)[C@H](C)[C@H]12", "Potency": "inactive"},
      {"compound": "C[C@@H]1C[C@H]2[C@@H]3CCC4=CC(=O)C=C[C@]4(C)[C@@]3(F)[C@@H](O)C[C@]2(C)[C@@]1(O)C(=O)CO", "outcome": "inactive"},
      {"compound": "COC(=O)C(c1ccccc1Cl)N1CCc2sccc2C1", "note": "(centres undefined)", "activity change, negative = inhibition": -15.9},
      {"compound": "O=C(C1CCCCC1)N1CC(=O)N2CCc3ccccc3C2C1", "note": "(centres undefined)", "outcome": "inactive"},
      {"compound": "CCCCCOC(=O)Nc1nc(=O)n([C@@H]2O[C@H](C)[C@@H](O)[C@H]2O)cc1F", "outcome": "inactive"},
      {"compound": "CN(CCOc1ccc(CC2SC(=O)NC2=O)cc1)c1ccccn1", "note": "(centres undefined)", "outcome": "inactive"},
      {"compound": "Cc1ccccc1N1C(=O)c2cc(S(N)(=O)=O)c(Cl)cc2NC1C", "note": "(centres undefined)", "activity change, negative = inhibition": -1.01},
      {"compound": "C[C@@H](O)[C@H]1C(=O)N2C(C(=O)O)=C(S[C@@H]3CN[C@H](CNS(N)(=O)=O)C3)[C@H](C)[C@H]12", "outcome": "inactive"},
      {"compound": "CCN(CC)CCNC(=O)c1cc(Cl)c(N)cc1OC", "outcome": "inactive"},
      {"compound": "Cc1onc(-c2c(Cl)cccc2Cl)c1C(=O)N[C@@H]1C(=O)N2[C@@H]1SC(C)(C)[C@@H]2C(=O)O", "outcome": "inactive"},
      {"compound": "NC(=O)C(c1ccccc1)(c1ccccc1)[C@@H]1CCN(CCc2ccc3c(c2)CCO3)C1", "outcome": "inactive"},
      {"compound": "CC1(C)O[C@@H]2[C@@H](CO[C@@]3(COS(N)(=O)=O)OC(C)(C)O[C@@H]23)O1", "outcome": "inactive"},
      {"compound": "CN(C)c1cc(NC(=O)CNC(C)(C)C)c(O)c2c1C[C@@H]1C[C@H]3[C@H](N(C)C)C(=O)C(C(N)=O)=C(O)[C@@]3(O)C(=O)C1=C2O", "outcome": "inactive"},
      {"compound": "O=C1OCCN1/N=C/c1ccc([N+](=O)[O-])o1", "outcome": "inactive"},
      {"compound": "Nc1nc2c(ncn2COC(CO)CO)c(=O)[nH]1", "outcome": "inactive"},
      {"compound": "CC(=O)Oc1cc2c(s1)CCN(C(C(=O)C1CC1)c1ccccc1F)C2", "note": "(centres undefined)", "outcome": "inactive"},
      {"compound": "CCn1cc(C(=O)O)c(=O)c2ccc(C)nc21", "outcome": "inactive"},
      {"compound": "CC(C)[N+](C)(CCOC(=O)C1c2ccccc2Oc2ccccc21)C(C)C", "outcome": "inactive"},
      {"compound": "C[N+]1(C)CCC(OC(=O)C(O)(c2ccccc2)C2CCCC2)C1", "note": "(centres undefined)", "activity change, negative = inhibition": 4.13},
      {"compound": "Cc1ccc(-c2cc(C(F)(F)F)nn2-c2ccc(S(N)(=O)=O)cc2)cc1", "outcome": "inactive"},
      {"compound": "C[C@@H](c1ncncc1F)C(O)(Cn1cncn1)c1ccc(F)cc1F", "note": "(some centres undefined)", "outcome": "inactive"},
      {"compound": "CCOC(=O)C1=C(C)NC(C)=C(C(=O)OC)C1c1cccc(Cl)c1Cl", "note": "(centres undefined)", "outcome": "inactive"},
      {"compound": "NNCCc1ccccc1", "outcome": "inactive"},
      {"compound": "CN(CCOc1ccc(NS(C)(=O)=O)cc1)CCc1ccc(NS(C)(=O)=O)cc1", "outcome": "inactive"},
      {"compound": "CN(N=O)C(=O)N[C@@H]1[C@@H](O)[C@H](O)[C@@H](CO)O[C@@H]1O", "outcome": "inactive"},
      {"compound": "O=C(O)c1cn(C2CC2)c2cc(N3CCNCC3)c(F)cc2c1=O", "outcome": "inactive"},
      {"compound": "CCCCC1=NC2(CCCC2)C(=O)N1Cc1ccc(-c2ccccc2-c2nn[nH]n2)cc1", "activity change, negative = inhibition": 1.24},
      {"compound": "CC1=NS(=O)(=O)c2cc(Cl)ccc2N1", "outcome": "inactive"},
      {"compound": "CNCCc1ccccn1", "outcome": "inactive"},
      {"compound": "Cc1ccc(S(=O)(=O)NC(=O)NN2CC3CCCC3C2)cc1", "note": "(centres undefined)", "outcome": "inactive"},
      {"compound": "CCN1CCN(C(=O)N[C@@H](C(=O)N[C@@H]2C(=O)N3C(C(=O)O)=C(CSc4nnnn4C)CS[C@H]23)c2ccc(O)cc2)C(=O)C1=O", "outcome": "inactive"},
      {"compound": "CCCc1cc(=O)[nH]c(=S)[nH]1", "outcome": "inactive"},
      {"compound": "CC(=O)SC[C@@H](C)C(=O)N1CCC[C@H]1C(=O)N[C@@H](Cc1ccccc1)C(=O)O", "outcome": "inactive"},
      {"compound": "COC(c1ccccc1)(c1ccccc1)[C@H](Oc1nc(C)cc(C)n1)C(=O)O", "activity change, negative = inhibition": -21.1}
    ]},
    {"experiment": "Primary qHTS for Vero E6 cytotoxicity: counterscreen for inhibitors of SARS-S pseudo-typed particle cell entry (AID 1479150)", "details": "cell viability; series mostly up to 57.1 µM; activity change, negative = cytotoxicity: at the top concentration", "units": {"activity change, negative = cytotoxicity": "%"}, "values": [
      {"compound": "C1N2CN3CN1CN(C2)C3", "outcome": "inactive"},
      {"compound": "O[C@@H]1CO[C@H]2[C@@H]1OC[C@@H]2O", "activity change, negative = cytotoxicity": 1.5},
      {"compound": "COc1cc2nc(N3CCN(C(=O)C4CCCO4)CC3)nc(N)c2cc1OC", "note": "(centres undefined)", "activity change, negative = cytotoxicity": -7.54},
      {"compound": "C[C@@H](O)[C@H]1C(=O)N2C(C(=O)O)=C(S[C@@H]3CN[C@H](C(=O)N(C)C)C3)[C@H](C)[C@H]12", "Potency": "inactive"},
      {"compound": "C[C@@H]1C[C@H]2[C@@H]3CCC4=CC(=O)C=C[C@]4(C)[C@@]3(F)[C@@H](O)C[C@]2(C)[C@@]1(O)C(=O)CO", "outcome": "inactive"},
      {"compound": "COC(=O)C(c1ccccc1Cl)N1CCc2sccc2C1", "note": "(centres undefined)", "activity change, negative = cytotoxicity": -3.98},
      {"compound": "O=C(C1CCCCC1)N1CC(=O)N2CCc3ccccc3C2C1", "note": "(centres undefined)", "outcome": "inactive"},
      {"compound": "CCCCCOC(=O)Nc1nc(=O)n([C@@H]2O[C@H](C)[C@@H](O)[C@H]2O)cc1F", "outcome": "inactive"},
      {"compound": "CN(CCOc1ccc(CC2SC(=O)NC2=O)cc1)c1ccccn1", "note": "(centres undefined)", "outcome": "inactive"},
      {"compound": "Cc1ccccc1N1C(=O)c2cc(S(N)(=O)=O)c(Cl)cc2NC1C", "note": "(centres undefined)", "outcome": "inactive"},
      {"compound": "C[C@@H](O)[C@H]1C(=O)N2C(C(=O)O)=C(S[C@@H]3CN[C@H](CNS(N)(=O)=O)C3)[C@H](C)[C@H]12", "outcome": "inactive"},
      {"compound": "CCN(CC)CCNC(=O)c1cc(Cl)c(N)cc1OC", "outcome": "inactive"},
      {"compound": "Cc1onc(-c2c(Cl)cccc2Cl)c1C(=O)N[C@@H]1C(=O)N2[C@@H]1SC(C)(C)[C@@H]2C(=O)O", "activity change, negative = cytotoxicity": -4.4},
      {"compound": "NC(=O)C(c1ccccc1)(c1ccccc1)[C@@H]1CCN(CCc2ccc3c(c2)CCO3)C1", "outcome": "inactive"},
      {"compound": "CC1(C)O[C@@H]2[C@@H](CO[C@@]3(COS(N)(=O)=O)OC(C)(C)O[C@@H]23)O1", "activity change, negative = cytotoxicity": 1.77},
      {"compound": "CN(C)c1cc(NC(=O)CNC(C)(C)C)c(O)c2c1C[C@@H]1C[C@H]3[C@H](N(C)C)C(=O)C(C(N)=O)=C(O)[C@@]3(O)C(=O)C1=C2O", "outcome": "inactive"},
      {"compound": "O=C1OCCN1/N=C/c1ccc([N+](=O)[O-])o1", "activity change, negative = cytotoxicity": 0.972},
      {"compound": "Nc1nc2c(ncn2COC(CO)CO)c(=O)[nH]1", "activity change, negative = cytotoxicity": -13.7},
      {"compound": "CC(=O)Oc1cc2c(s1)CCN(C(C(=O)C1CC1)c1ccccc1F)C2", "note": "(centres undefined)", "activity change, negative = cytotoxicity": -8.83},
      {"compound": "CCn1cc(C(=O)O)c(=O)c2ccc(C)nc21", "activity change, negative = cytotoxicity": -4.1},
      {"compound": "CC(C)[N+](C)(CCOC(=O)C1c2ccccc2Oc2ccccc21)C(C)C", "activity change, negative = cytotoxicity": -0.587},
      {"compound": "C[N+]1(C)CCC(OC(=O)C(O)(c2ccccc2)C2CCCC2)C1", "note": "(centres undefined)", "activity change, negative = cytotoxicity": -2.72},
      {"compound": "Cc1ccc(-c2cc(C(F)(F)F)nn2-c2ccc(S(N)(=O)=O)cc2)cc1", "outcome": "inactive"},
      {"compound": "C[C@@H](c1ncncc1F)C(O)(Cn1cncn1)c1ccc(F)cc1F", "note": "(some centres undefined)", "activity change, negative = cytotoxicity": -3.03},
      {"compound": "CCOC(=O)C1=C(C)NC(C)=C(C(=O)OC)C1c1cccc(Cl)c1Cl", "note": "(centres undefined)", "outcome": "inactive"},
      {"compound": "NNCCc1ccccc1", "outcome": "inactive"},
      {"compound": "CN(CCOc1ccc(NS(C)(=O)=O)cc1)CCc1ccc(NS(C)(=O)=O)cc1", "outcome": "inactive"},
      {"compound": "CN(N=O)C(=O)N[C@@H]1[C@@H](O)[C@H](O)[C@@H](CO)O[C@@H]1O", "activity change, negative = cytotoxicity": -3.14},
      {"compound": "O=C(O)c1cn(C2CC2)c2cc(N3CCNCC3)c(F)cc2c1=O", "outcome": "inactive"},
      {"compound": "CCCCC1=NC2(CCCC2)C(=O)N1Cc1ccc(-c2ccccc2-c2nn[nH]n2)cc1", "activity change, negative = cytotoxicity": -10.8},
      {"compound": "CC1=NS(=O)(=O)c2cc(Cl)ccc2N1", "activity change, negative = cytotoxicity": 0.343},
      {"compound": "CNCCc1ccccn1", "outcome": "inactive"},
      {"compound": "Cc1ccc(S(=O)(=O)NC(=O)NN2CC3CCCC3C2)cc1", "note": "(centres undefined)", "activity change, negative = cytotoxicity": 3.08},
      {"compound": "CCN1CCN(C(=O)N[C@@H](C(=O)N[C@@H]2C(=O)N3C(C(=O)O)=C(CSc4nnnn4C)CS[C@H]23)c2ccc(O)cc2)C(=O)C1=O", "activity change, negative = cytotoxicity": 1.22},
      {"compound": "CCCc1cc(=O)[nH]c(=S)[nH]1", "outcome": "inactive"},
      {"compound": "CC(=O)SC[C@@H](C)C(=O)N1CCC[C@H]1C(=O)N[C@@H](Cc1ccccc1)C(=O)O", "activity change, negative = cytotoxicity": 4.12},
      {"compound": "COC(c1ccccc1)(c1ccccc1)[C@H](Oc1nc(C)cc(C)n1)C(=O)O", "outcome": "inactive"}
    ]}
  ]
}
